High-throughput results deposited in PubChem BioAssay by several laboratories.
An excerpt weighted towards active compounds, which were near 3.4% of everything screened.
ADAM10 inh = inhibits human ADAM10; O14672; recombinant ADAM10, EDANS/DABCYL FRET peptide cleavage, 3 h; inhibition, % at 7 µM; hit rate 0.62% among 370,000; AID 720582;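 active means inhibition above a per-campaign cutoff equal to the mean of compounds falling between control-based bounds plus 3 SD, cut at about 20% in these data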
sPLA2-III inh = Blocks human group III sPLA2 activity; QFRET BODIPY PC-A2 liposome hydrolysis, fluorescence; Q9NZ20; AID 743126; hit rate 0.56% among 370,000; inhibition, % at 12.2 µM;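 active means inhibition above mean plus 3 SD of compounds lying within the high and low control bounds, cut at about 19% in these data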
CendR NRP1 mod = modulators of CendR peptide binding to human neuropilin-1 | inhibition, % at 25 µM | hit rate 0.85% among 360,000 | AID 602438 | O14786 | FAM-RPARPAR peptide binding to NRP-1, fluorescence polarization;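 active means inhibition or corrected inhibition above about 18%, plus a signal ratio from 0.5 to 1.5, limit read from the data, passing the limit was not always enough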
KLK7 zymogen act = proKLK7 (human) activation, primary screen. hit rate 0.9% among 370,000. activation, % at 7 µM. P49862. AID 652039. purified proKLK7, EDANS-DABCYL substrate fluorescence; 100% is mature enzyme control, 0% vehicle;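 active means activation above the mean of all tested compounds plus 3 SD, computed per campaign excluding outliers beyond control limits, cut at about 13% in these data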
Target sequence (P49862 whole entry, looked up): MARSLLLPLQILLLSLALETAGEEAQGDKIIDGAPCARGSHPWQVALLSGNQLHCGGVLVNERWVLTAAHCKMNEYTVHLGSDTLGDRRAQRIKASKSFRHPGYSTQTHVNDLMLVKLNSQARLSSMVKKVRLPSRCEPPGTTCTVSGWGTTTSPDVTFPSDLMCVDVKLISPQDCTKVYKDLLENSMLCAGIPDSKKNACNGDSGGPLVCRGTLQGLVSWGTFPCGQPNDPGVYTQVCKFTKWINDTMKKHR
ADAM17 inh = ADAM17 inhibition, QFRET primary screen | recombinant ADAM17, EDANS/DABCYL FRET peptide cleavage | hit rate 0.83% among 370,000 | inhibition, % at 6.95 µM;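 active means inhibition above the mean of compounds lying between control limits plus 3 SD, set per campaign, cut at about 8.5% in these data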
ADAM10 confirm = confirmation of inhibitors of human ADAM10; shares compounds with ADAM10 inh; ADAM10 QFRET peptide cleavage, EDANS fluorescence; inhibition, % at 6.95 µM; hit rate 1% among 2,100; AID 743208;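 active means inhibition above about 20% chosen separately for each screening run, limit read from the data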
ADAM17 counter = ADAM17 inhibition, counter-screen for ADAM10 exosite hits. inhibition, % at 6.95 µM. hit rate 0.5% among 2,100. shares compounds with ADAM10 inh. ADAM17 QFRET peptide cleavage, EDANS fluorescence. AID 743214;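 active means mean triplicate inhibition above the solvent-only control wells' mean plus 3 SD, cut at about 12% in these data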
ADAM10 ctr = ADAM10 inhibition, counter-screen for ADAM17 exosite hits | hit rate 47% among 2,900 | shares compounds with ADAM17 inh | recombinant ADAM10, EDANS/DABCYL FRET peptide cleavage, 3 h | inhibition, % at 6.95 µM | AID 743256;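 active means mean inhibition over the triplicate runs exceeds the activity threshold set in the earlier primary screen, cut at about 20% in these data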
ADAM17 confirm = human ADAM17 inhibition, confirmation. shares compounds with ADAM17 inh. recombinant ADAM17, EDANS/DABCYL QFRET peptide cleavage. inhibition, % at 6.95 µM. hit rate 65% among 2,900. AID 743257;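 active means mean inhibition across replicates above the hit cutoff set in the primary screen, cut at about 8.5% in these data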
Each line names hits and unclear results; the compound was inactive in the other large screens (follow-up assays come after a bar, where shown); ! = a repeat was not active.

CCC(C)Sc1ccc([C@@H]2[C@@H]3C(=O)N(C)C(=O)[C@@H]3[C@]3(C(=O)OC)CCCCN23)cc1OC (stereo not given in full)	none
O=C(c1ccc(OCc2cn3ccccc3n2)cc1)N1CCN(S(=O)(=O)c2ccccc2F)CC1	none
O=C(Nc1ccccc1OC(=O)c1ccc(Cl)cc1)c1ccc(Cl)cc1	none
COCC(=O)N(C)[C@H]1C[C@H]2c3[nH]c4c(-c5ccccc5)cccc4c3CCN2C(=O)[C@H]1[C@H](C)O	none (no result: CendR NRP1 mod)
Cc1cc(NC(=O)CCC(=O)N(Cc2ccco2)C2(C(=O)NC3CCCCC3)CCN(C)CC2)no1	none
Cc1ccc(C(=O)Nc2cccc([N+](=O)[O-])c2)cc1S(=O)(=O)Nc1ccc(NC(=O)c2ccccc2)cc1	ADAM10 inh 37, ADAM17 inh 15 | ADAM10 confirm inactive | ADAM17 counter inactive | ADAM10 ctr 35 | ADAM17 confirm 23
C=C(C)COc1ccc(-c2[nH]ncc2-c2ccccc2OC)c(O)c1	ADAM10 inh 29.3, ADAM17 inh 18.3 | ADAM10 confirm inactive | ADAM17 counter inactive | ADAM10 ctr 36.8 | ADAM17 confirm 19.1
Cc1noc(C)c1COc1ccc(C(=O)OCC(=O)Nc2cccc(S(=O)(=O)N3CCOCC3)c2)cc1	ADAM10 inh 25, ADAM17 inh 11 | ADAM10 confirm inactive | ADAM17 counter inactive | ADAM10 ctr 29 | ADAM17 confirm 13
N#Cc1c(-c2ccccc2)cc(-c2ccccc2)[nH]c1=O	none
[O-][n+]1cccc2cccc(O)c21	none
O=C(CN1CCN(c2ccccc2O)CC1)Nc1cc(S(=O)(=O)N2CCCC2)ccc1Cl	ADAM10 inh 28.8, ADAM17 inh 8.9 | ADAM10 confirm inactive | ADAM17 counter inactive | ADAM10 ctr inactive | ADAM17 confirm 10.6
Cc1ccc(NC(=O)c2cccs2)cc1S(=O)(=O)Nc1cccc(Cl)c1	ADAM10 inh 37, ADAM17 inh 20 | ADAM10 confirm inactive | ADAM17 counter inactive | ADAM10 ctr inactive | ADAM17 confirm inactive
C[C@@]12C(=O)N(c3cccc(F)c3)C(=O)N1[C@@H]1c3ccccc3OC[C@@H]1[C@H]2c1ccccc1	ADAM10 inh 23.4, ADAM17 inh 11.5 | ADAM10 confirm inactive | ADAM17 counter inactive | ADAM10 ctr inactive | ADAM17 confirm inactive
COc1ccc2c(c1)c(CC(=O)Nc1ccc(C(C)=O)cc1)c(C)n2C(=O)c1ccc(Cl)cc1	ADAM10 inh 23.7, ADAM17 inh 11.9 | ADAM10 confirm inactive | ADAM17 counter inactive | ADAM10 ctr 29.7 | ADAM17 confirm 17.6
COc1ccc(NC(=O)c2cc(=O)[nH]c3ccccc23)cc1	none
O=C(CN1CCN(c2ccccc2O)CC1)Nc1ccc(S(=O)(=O)N2CCCCCC2)cc1	none
Clc1ccccc1Cn1nnc2c(N3CCCC3)ncnc21	none
COc1cc2c(cc1OC)C(=O)N1[C@H]3c4cc(Cl)ccc4OC[C@@H]3[C@H](c3ccccc3)[C@]1(C)C(=O)N2	ADAM10 inh 28.9, ADAM17 inh 11.7 | ADAM10 confirm inactive | ADAM17 counter inactive | ADAM10 ctr 34.4 | ADAM17 confirm 19.2
Cc1ccc(S(=O)(=O)Nc2ccc(SC(F)F)cc2)c(C)c1	ADAM10 inh 27, ADAM17 inh 11 | ADAM10 confirm inactive | ADAM17 counter inactive | ADAM10 ctr 23 | ADAM17 confirm 11
Cc1ccc(S(=O)(=O)/N=C(/NC(=S)Nc2ccccc2)c2ccccc2)cc1	none
NC(=O)c1c(NC(=O)c2ccncc2)sc2c1CCCC2	none
O=C(CSc1nnc(SCc2cccc3ccccc23)s1)Nc1ccc(S(=O)(=O)Nc2nccs2)cc1	ADAM10 inh 35.1, ADAM17 inh 10.8 (no result: CendR NRP1 mod) | ADAM10 confirm inactive | ADAM17 counter inactive | ADAM10 ctr 25.7 | ADAM17 confirm 11.4
COc1ccccc1C(=O)N1CCN(C(=O)[C@@H](Cc2ccccc2)NC(=O)[C@H]2O[C@@H](n3cnc(C(N)=O)n3)[C@H](O)[C@@H]2O)CC1	none (no result: CendR NRP1 mod)
CC(C)c1ccc(S(=O)(=O)Nc2ccc(SC(F)F)cc2)cc1	ADAM10 inh 41, ADAM17 inh 19 | ADAM10 confirm inactive | ADAM17 counter inactive | ADAM10 ctr 26 | ADAM17 confirm 15
CCN(CC)c1ccc(NC(=O)COC(=O)CSc2ccc(Br)cc2C)cc1	ADAM10 inh 26, ADAM17 inh 20 | ADAM10 confirm inactive | ADAM17 counter inactive | ADAM10 ctr 41 | ADAM17 confirm 23
Cc1cc(C)cc(-c2c(C(=O)c3ccccc3)[nH]c(N)c2C(=O)NCCc2c[nH]c3ccccc23)c1	none (no result: CendR NRP1 mod, KLK7 zymogen act)
CCN(CC)S(=O)(=O)c1ccc(NC(=O)COC(=O)CCc2cc(OC)c(OC)c(OC)c2)cc1	ADAM10 inh 28.1, ADAM17 inh 11.4 | ADAM10 confirm inactive | ADAM17 counter inactive | ADAM10 ctr inactive | ADAM17 confirm inactive
COc1cc(NC(=O)c2cnc(N)s2)cc(C(=O)Nc2cccc(C(F)(F)F)c2)c1	ADAM10 inh 19.9!, ADAM17 inh 9.8! | ADAM10 confirm inactive | ADAM17 counter inactive | ADAM10 ctr 22.2 | ADAM17 confirm 14.0
CC(O)(c1ccccc1)c1nc(-c2ccc(F)c(Cl)c2)cs1 (stereo not given)	none
Cc1cc(Cn2nc(-c3ccccc3)cc2C(=O)NCc2cccc(Br)c2)on1	ADAM10 inh 37, ADAM17 inh 11 | ADAM10 confirm inactive | ADAM17 counter inactive | ADAM10 ctr 24 | ADAM17 confirm 16
CCCC(=O)N1CCC(C(=O)NC2CCCc3ccccc32)CC1 (stereo not given)	none (no result: CendR NRP1 mod)
FC(F)(F)c1ccc(Cn2ccc3ccc(-c4ccc5ccn(Cc6ccccc6)c5c4)cc32)cc1	none (no result: CendR NRP1 mod)
CCCCC[C@H](C)N1C[C@@H](COCc2ccccc2)Oc2cc(N3CC[C@H](O)C3)ccc2S1(=O)=O	ADAM10 inh 21, ADAM17 inh 13 | ADAM10 confirm inactive | ADAM17 counter inactive | ADAM10 ctr 30 | ADAM17 confirm 21
COc1ccc(C(=O)NNC(=S)NC(=O)c2ccc(Cl)cc2)cc1	none (no result: CendR NRP1 mod)
